# Data from ChEMBL document CHEMBL3988442, “University of Dundee, Small-Polar-MMV Screening Library” (2021).
# Out of some 48,000 compounds screened, about 13,000 (27%) showed an effect of 50% or more. The list shows a part of the results.
# Test system: Wolbachia pipientis
# Experiment: Anti-Wolbachia Cell-Based Screen
# Type: functional
# Set-up: scale not given: in the data most compounds retested in dose-response had high values
# Conditions: 5 µM
row,SMILES,Percent Effect [%]
1,Cc1noc(C)c1CNC(=O)N1CCC(OCC2CC2)CC1,12.01
2,Cc1ccc2c(c1)C1(CCN(S(C)(=O)=O)CC1)CN2C(=O)N(C)C,0.4399
3,O=C(O)C(F)(F)F.O=C(O)C(F)(F)F.c1c(CN2CCCC2)nc2n1CCN(CC1CC1)C2,-6.407
4,COc1ccccc1N1CCN(C(=O)Cn2nccc2C)CC1(C)C,4.467
5,CCOc1ncnc2c1CCN(Cc1cccs1)CC2.O=C(O)C(F)(F)F,-4.6
6,O=C(Cc1ccc2c(c1)CCO2)Nc1cccnc1-n1cncn1,-24.6
7,CCN(CC)c1ncc(Cl)c(C(=O)NC2CCc3nccn3C2)n1 (stereo unspecified),-2.888
8,CCCNC(=O)c1ccc(S(=O)(=O)NCC2(COC)CCCC2)cc1,10.08
9,COCCN1CCN(Cc2nccs2)[C@H]2CS(=O)(=O)C[C@H]21,-12.76
10,COCC(=O)N1CCCC(C)(c2nncn2C)C1 (stereo unspecified),100.7
11,CCN1CC2(CNCCN(C(=O)Nc3ccccc3)C2)CC1=O.O=C(O)C(F)(F)F (stereo unspecified),-17.66
12,CC(C)N1CCC(CNC(=O)CCc2cc(F)ccc2F)C1 (stereo unspecified),16.43
13,CN(C)Cc1cnc(C2CCN(C(=O)c3cc(F)cc(F)c3)C2)[nH]1 (stereo unspecified),116.9
14,CCc1ccc(CNC(=O)c2ccc(N3CCOC3=O)cc2)s1,-4.456
15,CN(C)C(=O)N1CCN(C)c2ncccc2C1,5.475
16,COCCNc1nnc(-c2ccc(C)nc2)s1,135.2
17,Cc1ncsc1C(=O)Nc1ccccn1,113.7
18,CCN(CC1CCOCC1)C(=O)Cn1ccccc1=O,-19.1
19,CN(Cc1ccc(F)cc1C#N)CC(F)(F)F,-4.053
20,Cc1nc[nH]c1C(=O)N1CCC2(CN(C)C(=O)O2)C1 (stereo unspecified),-7.833
21,CC(C)c1nn(C)c(Cl)c1CNCc1cccnc1N(C)C.Cl,4.509
22,CCc1noc(C(C)SCCS(C)(=O)=O)n1 (stereo unspecified),3.138
23,CN(C)c1nc(N)nc(CN2CCCC2c2ccsc2)n1 (stereo unspecified),99.77
24,Cc1cccnc1NC(=O)C1CCN(C(=O)C(C)C)CC1,-2.993
25,CSc1ccsc1C(=O)N1CCN(CC(C)(C)O)CC1,6.232
26,O=C(c1ccc2nccnc2c1)N1C[C@@H](CN2CCCC2)[C@@H](CO)C1,-11.65

row,SMILES,Percent Effect [%]
1,CSCC(C)N(C)C(=O)CN1CCN(c2ccccn2)CC1 (stereo unspecified),-3.468
2,Cn1cnnc1CCNC(=O)c1ccccc1OC1CCC1,-17.05
3,Cc1cc(C)c(S(N)(=O)=O)cc1C(=O)NCC1Cc2ccccc2O1 (stereo unspecified),-3.139
4,CCn1ncc2c1CN(CCc1cccc(Cl)c1)CC2COC.O=C(O)C(F)(F)F.O=C(O)C(F)(F)F (stereo unspecified),128.6
5,CC(C)(C)Nc1nc(-c2cccnc2)c(-c2ccnc(NCCO)n2)s1,93.88
6,Cc1nn2c(N3CCCC(C#N)C3)cc(-c3ccccc3)nc2c1C (stereo unspecified),-8.58
7,c1nnc(Nc2cncc(C3CCCN3CC3CC3)n2)s1 (stereo unspecified),143.4
8,CCN1CC2(CC1=O)CN(C(=O)C(C)C)CCN(S(C)(=O)=O)C2 (stereo unspecified),4.611
9,Cc1noc(C)c1CN(C)C(=O)C1(N)CCCCC1,-29.06
10,CN1CCN(C(=O)c2cncc(CC3CCCN(C)C3)c2)CC1 (stereo unspecified),-11.29
11,COc1ccc(-c2nc(C3CCNCC3)cc3c2ncn3C)cc1.Cl.Cl,-43.66
12,CC(C)Cc1nc(NC(=O)c2cccnc2)n[nH]1,118.7
13,CN(CCCOc1ccccc1)C(=O)CN1CCc2cncnc2C1,0.7453
14,CC(C)c1nccn1C(C)C(=O)NC1CCN(S(C)(=O)=O)CC1 (stereo unspecified),-4.449
15,COC(=O)c1ccc(N(C)C2CCC2)nn1,-14.02
16,Cc1nccn1C1CCCN(C(=O)C2=NN(C)C(=O)CC2)C1 (stereo unspecified),-2.156
17,CCN(Cc1ccncc1)C1CCCN(Cc2ccc(F)cc2OC)C1 (stereo unspecified),-6.511
18,CC(=O)NC1(C(=O)N(C)Cc2c(C)noc2C)CCCCC1,-7.535
19,CCc1[nH]c2c(CNC(=O)C3CCCN(C)C3)cc(C)cc2c1C (stereo unspecified),-27.93
20,COCCn1ccc(=O)c(OCC(=O)Nc2cccc(C(C)=O)c2)c1C,6.255
21,COCC(=O)N1CCCC(C(=O)N(C)CCCc2cnn(C)c2)C1 (stereo unspecified),14.99
22,Cc1n[nH]c(C2CN(CC(=O)NCCc3ccsc3)CCO2)n1 (stereo unspecified),-13.37
23,O=C(c1cc(C2CC2)on1)N1CCC(Oc2ncccc2Br)CC1,12.65
24,Cc1noc(C)c1CN(Cc1cccs1)C1CCS(=O)(=O)C1 (stereo unspecified),104.9
25,N#Cc1ccc(CCC(=O)N2CCC(CN3CCOCC3)CC2)cc1,91.48
26,COc1cc(N2CCCC3(CCN(c4cncnc4)C3=O)C2)ncn1 (stereo unspecified),-10.96

row,SMILES,Percent Effect [%]
1,Cc1nc(N(C)C2CCCCC2)ncc1C(C)NC(=O)c1cscn1 (stereo unspecified),-3.92
2,COCCN(Cc1cccc(O)c1)Cc1ccccc1F,0.04507
3,O=C(O)C(F)(F)F.c1ccc2c(c1)N(CC1CCOC1)CC21CCN(c2cnccn2)CC1 (stereo unspecified),103.7
4,COc1ccc(CN(Cc2c[nH]cn2)CC2CCCO2)c(OC)c1.O=C(O)CC(O)(CC(=O)O)C(=O)O (stereo unspecified),99.96
5,CCS(=O)(=O)N1Cc2c(Cn3ccnc3)nn(C(C)C)c2C1,9.692
6,O=S1(=O)NC2(CCCN(Cc3ccc(Cl)cc3)C2)COc2ccccc21 (stereo unspecified),134.9
7,Cc1cc(C)n(CC(C)NCCN2CCc3ccccc32)n1 (stereo unspecified),20.38
8,Cc1ncc2c(n1)CN(C(C(N)=O)c1ccc(F)cc1)CC2 (stereo unspecified),-2.692
9,COC1CCN(C(=O)CCn2ccc(=O)[nH]c2=O)CC1,-8.705
10,COCCN1Cc2ccccc2C2(CCN(C(=O)c3ccco3)CC2)C1,91.37
11,Cc1[nH]c2c(C)ccc(C)c2c1CC(=O)NCCCNc1cccnc1,-12.73
12,Cc1cnn(CCC(=O)NS(=O)(=O)N2CCc3ccccc32)c1,5.056
13,c1cc(CCN2CCC(c3n[nH]c(C4CC4)n3)CC2)ccn1,9.327
14,NCc1n[nH]c(=O)n1-c1ccccc1Oc1ccccc1,-5.025
15,CC1c2ncc(CN3CCN(C)CC3)n2CCN1Cc1ccccn1.O=C(O)C(F)(F)F.O=C(O)C(F)(F)F.O=C(O)C(F)(F)F.O=C(O)C(F)(F)F (stereo unspecified),110.4
16,CCC(C)(C)n1nnnc1C(c1cccs1)N1CCCCC1 (stereo unspecified),117.5
17,CCOC(=O)N1CCC2(CC1)N=C(CCC(C)C)NC2=O,0.1534
18,CC(C)C[C@H](N)C(=O)N1CCSc2ccccc2C1.Cl,104.5
19,Cc1cc(C)n(CC2CCCCN2CCCS(N)(=O)=O)n1 (stereo unspecified),6.399
20,COc1ccc(-c2n[nH]cc2CN(C)Cc2nnc(C)o2)c(F)c1,5.542
21,NC(=O)C1CN(C(=O)C2(c3ccc(F)cc3F)CCCC2)CCO1 (stereo unspecified),-8.523
22,c1cc(CCN2CCN(c3ccc4nncn4n3)CC2)ccn1,116
23,COc1c(CNCc2cccnc2N2CCN(C)CC2)c(C)nn1C,102
24,CC(=O)N1CCO[C@@H]2CN(Cc3ccccc3F)C[C@@H]2C1.O=C(O)C(F)(F)F,102.5
25,Cc1noc(C2CCC3(CCN(C(=O)c4cc(C5CC5)on4)CC3)O2)n1 (stereo unspecified),104.1
26,O=C(NC1CCCC1)[C@H]1CC[C@@H]2[C@@H](CCN2c2ncc(F)cn2)O1.O=C(O)C(F)(F)F,6.364

row,SMILES,Percent Effect [%]
1,CC(C)(O)C1CCN(C(=O)Nc2nc(-c3ccccc3)ns2)CC1,6.519
2,CC(=O)Nc1ccsc1C(=O)N1CC[C@@H]2CC[C@H](C1)N2C,-9.655
3,Cc1cc(C(=O)N2CCOC(c3nc(C)n[nH]3)C2)[nH]n1 (stereo unspecified),-1.43
4,CCNc1nc(-c2cccnc2)c(-c2ccnc(NS(C)(=O)=O)n2)s1,73.47
5,CC(C)(C)S(=O)(=O)CCNC(=O)NCCCc1cccc(F)c1,22.42
6,Cc1cnccc1Cn1ccnc1C1CCOC1 (stereo unspecified),-17.66
7,CCS(=O)(=O)N1CCC2(CC(=O)N(c3ccc4c(c3)OCO4)C2)C1 (stereo unspecified),-0.7388
8,CCNc1ccnc(NC2CCN(CC(N)=O)CC2)n1,2.921
9,COCCN(C)CC1CCCN1S(=O)(=O)c1cc(C)oc1C (stereo unspecified),0.4223
10,CC1CCN(C(=O)c2cccc(CN3CCOCC3)c2)CC1,117.9
11,CCC(Cn1ccc2[nH]c(=O)c(C#N)cc2c1=O)OC (stereo unspecified),-23.91
12,COCCN1CC(Nc2nc(C(C)C)nc3c2cnn3C)CC1=O (stereo unspecified),0.2406
13,O=C(O)C1(Oc2ccc3c(c2)OCO3)CCN(C2CCOCC2)CC1,140.6
14,Cc1ccc([C@]2(O)CC[C@H]3CN(Cc4cccc(F)c4F)C[C@H]32)nc1.O=C(O)CC(O)(CC(=O)O)C(=O)O,118
15,CCOCC(=O)N1CCC(c2nccn2CC2CC2)CC1,4.34
16,NC(=O)NC(=O)CCN1CCN(CC2CC2)c2ccccc21,-1.129
17,CC(C)[C@@H]1CN(C2CCN(Cc3ccccc3)CC2)C[C@H]1NS(C)(=O)=O,57.6
18,CNS(=O)(=O)c1ccc(CN2CCCN(c3ccccc3)CC2)cc1,23.15
19,N#Cc1ccccc1N1CCCN(C(=O)CCc2nccs2)CC1,6.343
20,CCNC(=O)N1CCCC(c2noc(CC)n2)C1 (stereo unspecified),-3.898
21,O=C(NCC1CC[C@@]2(CNCCOC2)O1)c1cnccn1 (stereo partly specified),-4.727
22,CCOCCOc1ccccc1C(=O)N1CCCC(c2ncc[nH]2)C1 (stereo unspecified),-24.68
23,Cc1ccc(C(=O)N2CCC3(CCN(c4ccsc4)C3=O)C2)cn1.O=C(O)C(F)(F)F (stereo unspecified),44.84
